Records with an inconclusive call do not appear. Active and inactive are the calls of the source. Calls come from the whole dose curve; as a rule, active = well fitted inhibition curve with a large enough effect; inconclusive = small, poorly fitted or top-dose-only effect; inactive = flat fitted curve, though single readings scatter.
How the values were obtained:
Experiment in all cases: qHTS profiling for inhibitors of Plasmodium falciparum proliferation (AID 504749); note: nearly all actives have a fitted effect of over 60% in size
Settings in all cases: P. falciparum in erythrocytes, SYBR Green DNA, 72 h; series mostly up to 28.7 µM
ECU = system: ECU
Procedure, shortened: (§1)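 Parasite proliferation within erythrocytes, 72 h exposure. Endpoint: SYBR Green I fluorescence after overnight lysis at room temperature. Controls: 0.29 uM artemisinin, DMSO.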

FAB9 = system: FAB9
Procedure, shortened: as §1

HB3 = system: HB3
Procedure, shortened: as §1

N140 = system: N140
Procedure, shortened: as §1

P93_24 = system: P93_24
Procedure, shortened: as §1

PC15 = system: PC15
Procedure, shortened: as §1

PC49 = system: PC49
Procedure, shortened: as §1

TAB109 = system: TAB109
Procedure, shortened: as §1

W2 = system: W2
Procedure, shortened: as §1

ICS = system: ICS
Procedure, shortened: as §1

JCK = system: JCK
Procedure, shortened: as §1

SC27B = system: SC27B
Procedure, shortened: as §1

PC26 = system: PC26
Procedure, shortened: as §1

TAB113 = system: TAB113
Procedure, shortened: as §1

GB4 = system: GB4
Procedure, shortened: as §1

P94_40 = system: P94_40
Procedure, shortened: as §1

PAD = system: PAD
Procedure, shortened: as §1

TAB165 = system: TAB165
Procedure, shortened: as §1

Measured: Potency
Potency is the fitted concentration of half-maximal effect.

O=P(O)(O)OP(=O)(O)O
inactive: ECU | FAB9 | HB3 | P93_24 | PC15 | PC49 | TAB109
active: N140 8.91 µM | W2 13.5 µM

OCc1ccccc1
active: ICS 2.24 µM | PC15 10 µM | W2 5.36 µM

NC(=O)CC[C@@H]1NC(=O)[C@H](Cc2ccccc2)NC(=O)[C@H](Cc2ccc(O)cc2)NC(=O)[C@@H](N)CSSC[C@@H](C(=O)N2CCC[C@H]2C(=O)N[C@@H](CCCN=C(N)N)C(=O)NCC(N)=O)NC(=O)[C@H](CC(N)=O)NC1=O
active: ICS 8.91 µM | W2 8.49 µM
inactive: FAB9 | JCK | PC15 | PC49 | SC27B

CNC(=O)[C@H](Cc1c[nH]c2ccccc12)NC(=O)[C@@H](CC(=O)NO)CC(C)C
active: W2 15.1 µM
inactive: JCK | PC15 | PC26 | PC49 | SC27B | TAB113

COc1ccc2c(c1)OC(C)(C)C(c1ccccc1)C2c1ccc(OCCN2CCCC2)cc1 (stereo not drawn)
active: ECU 8.91 µM | GB4 4.78 µM | HB3 7.94 µM | ICS 2.82 µM | N140 5.01 µM | P93_24 5.01 µM | P94_40 6.31 µM | PAD 8.91 µM | PC15 11.2 µM | PC26 4.78 µM | SC27B 8.91 µM | TAB109 3.16 µM | TAB113 8.91 µM | TAB165 3.16 µM | W2 1.69 µM

CSc1nc2cc(Oc3cccc(Cl)c3Cl)c(Cl)cc2[nH]1
active: ECU 6.31 µM | GB4 12 µM | HB3 8.91 µM | N140 8.91 µM | P93_24 10 µM | P94_40 10 µM | PC15 8.91 µM | PC26 5.36 µM | PC49 12.6 µM | SC27B 12.6 µM | TAB109 7.94 µM | TAB113 8.91 µM | TAB165 7.94 µM | W2 6.75 µM

O=C(OC1C[C@@H]2CC3C[C@H](C1)N2CC3=O)c1c[nH]c2ccccc12 (stereo partly drawn)
inactive: FAB9 | HB3 | JCK | N140 | P93_24 | P94_40 | SC27B | TAB113
active: ICS 10 µM

CC[C@H]1OC(=O)[C@H](C)[C@@H](O[C@H]2C[C@@](C)(OC)[C@@H](O)[C@H](C)O2)C(C)[C@@H](O[C@@H]2O[C@H](C)C[C@H](N(C)C)[C@@H]2O)[C@](C)(OC)C[C@@H](C)C(=O)[C@H](C)[C@@H](O)[C@]1(C)O (stereo partly drawn)
active: ICS 10 µM | W2 3.79 µM
inactive: ECU | JCK | N140 | P93_24 | P94_40 | PAD | PC49 | SC27B | TAB109 | TAB113 | TAB165

CC(=O)c1ccc2c(c1)N(CCCN1CCN(CCO)CC1)c1ccccc1S2
active: ECU 12.6 µM | GB4 8.49 µM | ICS 7.94 µM | P93_24 8.91 µM | P94_40 10 µM | PC15 11.2 µM | PC26 7.57 µM | PC49 11.2 µM | TAB109 7.08 µM | TAB165 11.2 µM | W2 5.36 µM

CCOc1cc(-c2nccc3cc(OC)c(OC)cc23)cc(OCC)c1OCC
active: ECU 11.2 µM | W2 15.1 µM
inactive: TAB109

O=C1c2ccccc2CN2C(=O)c3ccccc3CN12
inactive: FAB9 | GB4 | HB3 | ICS | JCK | N140 | P93_24 | P94_40 | PAD | PC15 | PC26 | PC49 | SC27B | TAB109 | TAB113 | TAB165 | W2

Source: PubChem BioAssay (NCATS)
